According to PubChem BioAssay AID1745850 (National Center for Advancing Translational Sciences (NCATS), 2022):
Hit rate of the full screen: of about 2,100 compounds, about 260 (12%) were called active. Not shown: some 58% with an inconclusive outcome. The list shows a part of the results. Values without a mark were called inactive. Calls come from the whole dose curve; as a rule, active = well fitted cell-killing curve with a large enough effect; inconclusive = small, poorly fitted or top-dose-only effect, or effect the other way; inactive = flat fitted curve, though single readings scatter.

Assay: Viability Counterscreen for Confirmatory qHTS for Inhibitors of ATXN expression; note: nearly all actives have a fitted effect of over 50% in size
Details: HEK-293 ATXN2-luc cells viability, CellTiter-Fluor, 24 h; activity change, negative = cytotoxicity: at the top concentration
Source text: PI: Daniel Scoles Ph.D. University of Utah School of Medicine, Salt Lake City, Utah MLPCN Grant: NS073009 Spinocerebellar ataxia type 2 (SCA2) is a multisystem neurodegenerative disease caused by a dominantly acting mutation leading to expansion of a polyQ domain in the ataxin-2 protein (ATXN2). SCA2 patients develop progressive ataxia and later lose function in other neuronal systems. Prominent parkinsonian signs develop in some patients. Like many neurodegenerative disorders, no symptomatic or disease-modifying treatments are known. The primary objective of the proposed research is to identify compounds inhibiting ATXN2 expression and to test them for efficacy in SCA2 mouse models. We have developed a cell-based assay paired with an in vivo mouse model using identical luciferase expression constructs. This approach takes advantage of an ATXN2-luciferase transgene, with the luciferase gene flanked by the upstream and downstream portions of the ATXN2 gene. Here we describe a 5-7 dose quantitative high thoroughput screen (qHTS) for compounds lowering ATXN2 expression. We screened the NIH Molecular Libraries Small Molecule Repository (MLSMR) and NCGC's mechanistically annotated (MIPE) and drug repurposing (NPC) collections of compounds for lowering expression of an ATXN2-luciferase reporter in HEK-293 cells. The assay is a multiplexed cell viability assay to ensure target reduction in the absence of cytotoxicity. Secondary qHTS assays included a CMV-luciferase reporter expressed in HEK-293 cells as well as a biochemical assay using recombinant luciferase to detect inhibitors of the reporter enzyme. Compounds that inhibit ATXN2 expression but is not cytotoxic were selected for confirmatory and secondary screens.
PROTOCOL TABLE (as described by Inglese J, Shamu CE and Guy RK. 2007) SEQUENCE No. (e.g., 1, 2, 3, etc.); […] (e.g., Cells, Incubation, Reagent, etc.); VALUE; DESCRIPTION. 1; Cells; 4 uL; white, solid bottom, 1536-well Greiner assay plate. 2; Incubation; 2 hr; 37 degree C in 5% humidified CO2. 3; Compounds; 23 nL; Kalypsis pintool (Wako USA) equipped with a 1536-well pin head. 4; Incubation; 24 hr; 37 degree C in 5% humidified CO2. 5; Reagent; 1 uL; Gly-Phe-7-Amino-4-trifluoromethylcoumarin. 6; Incubation; 30 min; 37 degree C in 5% humidified CO2. 7; Detection; Fluorescence; ViewLux plate reader (PerkinElmer). 8; Reagent; 3 uL; SteadyGlo luciferase solution (Promega). 9; Incubation; 5 min; room temperature. 10; Detection; Luminescence; ViewLux plate reader (PerkinElmer). NOTES (numbers refer to Sequence numbers above) 1. S2 cells expressing ATXN2-luciferase reporter were suspended in phenol-red free DMEM and dispensed in assay plates using a Multidrop Combi dispenser (Thermo Fisher Scientific). Wells containing medium only were plated on each plate, and values were used to normalize (100% inhibition) in the luciferase and CellTiter-Fluor assays. 2. Assay plates were incubated. Evaporation was prevented by covering assay plates with metal lids containing holes to allow gas diffusion. 3. Compounds were added in a dose response manner with the final concentrations of 57, 11.4, 2.28, 0.46, 0.091, 0.018, 0.0037 uM. Vehicle-only plates, with DMSO being pin-transferred to columns 5-48, were inserted uniformly at the beginning and the end of each library to monitor and record any shifts in assay performance. 5. 125 uM Gly-Phe-7-Amino-4-trifluoromethylcoumarin (MP Biomedicals) working concentration was used at a final concentration of 25 uM. 7. To assess cell viability; the assay plates were read using the ViewLux high-throughput CCD imager (PerkinElmer), wherein single end-point fluorescence measurement was acquired (excitation 405/10; emission 540/25 nm). 8. Detection reagent SteadyGlo Luciferase (Promega) was added to the assay plate. 10. Luminescence is then measured on the ViewLux imager equipped with a clear emission filter using a 2 sec exposure. […]
Potency is the fitted concentration of half-maximal effect.

Compound | activity change, negative = cytotoxicity | Potency
CCN1CCN(C(=S)c2ccc(-c3ccccc3)cc2)CC1 | -12% [at 57.5 µM] | –
C/C(=N\NC(=O)c1cc(-c2cccnc2)nc2ccccc12)c1ccc(O)cc1O | – | 11.2 µM (active)
O=C(NC(c1ccccc1)c1ccc2ccccc2n1)C1CCN(CCOc2ccc(Cl)cc2Cl)CC1 (centres undefined) | – | 25.1 µM (active)
COc1cccc(CN2CCC2(C)C(=O)Nc2cccc3cccnc23)c1OC (centres undefined) | -28.3% | –
COc1cccc(/C=N/NC(=O)CC(C)O)c1OC/C=C/c1ccccc1 (centres undefined) | -2.85% | –
CN(C)C(=O)c1cccc(-c2cnc3c(NC=O)cc(-c4ccc(F)cc4)cn23)c1 | -13.3% | –
CCCCCCc1cc2cc(C(=O)Nc3ccccc3)c(=O)oc2cc1O | 14.7% | –
O=C(NC(c1ccc(Cl)cc1)c1cc(Cl)c2cccnc2c1O)c1cccnc1 (centres undefined) | – | 12.6 µM (active)
COc1ccc(OCCNC(=O)C2(C)CCN2Cc2ccc3ccccc3c2)cc1 (centres undefined) | -28.2% [at 57.5 µM] | –
CN1CCC[C@H]1CCNc1ccc2c(=O)c3ccccc3n(C)c2c1 | 14.2% [at 57.5 µM] | –
C=CCOC(=O)C1=C[C@@H](c2ccc3c(c2)OCO3)C[C@@H](OCCCCO)O1 | -28.3% [at 57.5 µM] | –
O=C(Nc1ccc(N2CCOCC2)c(Cl)c1)c1c(F)c(F)c(F)c(F)c1F | -11% | –
CCN(CC)c1ccc(/C=N/NC(=O)CNC(=O)C2COc3ccccc3O2)c(O)c1 (centres undefined) | -22.3% | –
O=C(CCC(=O)Nc1ccc(Br)cc1)N/N=C/c1ccccc1O | -18.6% | –
CN(Cc1cnc2nc(N)nc(N)c2n1)c1ccc(C(=O)NC(CCC(=O)O)C(=O)O)c2ccccc12 (centres undefined) | -30.4% [at 57.5 µM] | –
O=[N+]([O-])c1ccc(C[n+]2cccc3ccc4cccnc4c32)cc1 | -4.61% | –
COc1cccc(NC(=O)CSc2nc3ncc(Br)cc3[nH]2)c1 | -9.63% | –
COc1cccc(OC)c1C(=O)OCC(=O)NC(=O)NCc1ccccc1 | -8.35% | –
Cc1cc(Oc2ccc(Cl)cc2)nc(-c2ccccn2)n1 | -12.9% [at 57.5 µM] | –
Cc1ccc(NC(=O)c2ccc(-c3nn(C)c(=O)c4ccccc34)cc2)cc1 | -27.2% [at 57.5 µM] | –
Cc1cccc(NC(c2ccc(C)s2)c2ccc3ccc(C)nc3c2O)n1 (centres undefined) | – | 25.1 µM (active)
COc1ccccc1-c1ccc2c(c1)C(C)(Cc1cccc(F)c1)C(=O)N2 (centres undefined) | -27.1% [at 57.5 µM] | –
COc1cccc(C(NC(C)=O)c2ccc3cccnc3c2O)c1 (centres undefined) | – | 8.91 µM (active)
Cc1ccc(OCC(=O)c2cc(C)n(Cc3cccs3)c2C)c([N+](=O)[O-])n1 | -23.1% [at 57.5 µM] | –
CCc1cc(C)cc(OCCNC(=O)c2cncc(Br)c2)c1 | -9.86% [at 57.5 µM] | –

Compound | activity change, negative = cytotoxicity | Potency
CN(c1ccc(OCC(=O)N2CCN(c3ccc(F)cc3)CC2)cc1)S(=O)(=O)c1cccs1 | -11.9% | –
COc1ccc(CCCNC(=O)C2Cc3c(-c4cccc(NC(C)=O)c4)ccnc3O2)cc1 (centres undefined) | -26.2% | –
O=[N+]([O-])c1ccccc1S(=O)(=O)Nc1cccc2cccnc12 | – | 17.8 µM (active)
OCC1(CCOc2ccccc2)CCN(CC2=Cc3cc(Cl)ccc3OC2)CC1 | -23.6% [at 57.5 µM] | –
CCOC(=O)c1c(C)sc2c1N(C(=O)CN(CC)CC)c1cc(Cl)ccc1S2 | – | 22.4 µM (active)
Nc1cc2c3c(cccc3c1)C(=O)N(CCN1CCCC1)C2=O | – | 22.4 µM (active)
Cc1nn(-c2ccccc2)c(N2CCCC2)c1/C=N/NC(=O)c1cc2ccccc2cc1O | -15.2% | –
COc1ccc(C(=O)NC(=S)NNC(=O)c2cnccn2)cc1 | -14.6% | –
CCCC(=O)Nc1ccc2nc(SCC(=O)N3CCCC3)sc2c1 | -17% [at 57.5 µM] | –
CC(=O)c1ccc(C(=O)Nc2nnc(-c3ccc(Cl)cc3)o2)cc1 | -8.23% | –
CC(=O)Nc1ccc(Nc2c3ccccc3nc3ccccc23)cc1 | – | 17.8 µM (active)
Cn1nccc1C(=O)N1CCCC(C(=O)c2cccc3ccccc23)C1 (centres undefined) | -20.1% [at 57.5 µM] | –
COc1ccc(CN2CCCN(S(=O)(=O)c3ccc(Br)cc3)CC2)cc1 | -10.5% [at 57.5 µM] | –
CCCCn1c(SCC(=O)Nc2cc(NC(=O)c3ccco3)ccc2C)nc2ccccc2c1=O | -29.7% [at 57.5 µM] | –
OC(c1cc(-c2cccc(Cl)c2)nc2ccccc12)C1CCCCN1 (centres undefined) | – | 28.2 µM (active)
CC(C)Cn1c(/C=N/Nc2nc3ccccc3[nH]2)nc2ccccc21 | – | 11.2 µM (active)
CCCC(=O)N1CCCC(c2cc(C(=O)Nc3ccccc3)no2)C1 (centres undefined) | -12.5% [at 57.5 µM] | –
CC(Sc1nnc2c(n1)[nH]c1ccccc12)C(=O)N(C)C1CCCCC1 (centres undefined) | – | 20 µM (active)
CC(C)C[C@H](N)c1cn([C@@H](CCCCN)C(=O)N2CCNCC2)nn1 | 1.29% | –
Cc1ccc(-c2nnc(N3CCC(C)CC3)c3ccccc23)cc1C | -27.5% | –
O=C(Nc1cccc2cccnc12)c1csc(COCCO)n1 | -16.4% [at 57.5 µM] | –
CC(=O)Oc1ccc(C23c4ccccc4C2(OC(C)=O)c2cc(OC(C)=O)ccc23)cc1 (centres undefined) | – | 28.2 µM (active)
COc1ccc(C2CC(c3ccccc3Cl)=NN2c2ccc(S(N)(=O)=O)cc2)cc1 (centres undefined) | 1.38% [at 57.5 µM] | –
Cc1ccc(S(=O)(=O)N2CCc3ccccc3CC2)cc1 | 2% | –
